Rows were chosen to be rich in hits. Some 15% of all compounds tested hit in one or more screens of this group.
HCMV inh: human cytomegalovirus inhibition; HFF cells, HCMV-luciferase reporter, 72 h; stronger effect = lower value; activity change, negative = inhibition, % at 57.5 µM; hit rate 4.5% among 410,000; in the data active = activity change below about -60%; inconclusive = no clear call, values can overlap the other calls; inactive = above about -39%; also: % is scaled to controls: 0 for no effect and ±100 for the full control effect
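Human foreskin fibroblasts infected with luciferase-reporter HCMV at MOI 1 PFU/cell, compounds at two doses. Luciferase measured 72 h post infection; normalized to buffer-only basal and Salinomycin (10uM) controls.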
Pf growth 48h: inhibits P. falciparum growth in the first generation, 48 h; AID 504832; Potency, µM (doses to about 28.7 µM), inactives show at the top dose activity change, negative = inhibition, actives largely listed as inhibitors; P. falciparum luciferase growth in erythrocytes, 48 h; hit rate 5.9% among 310,000; also: potency is read from the fitted curve at half-maximal effect; % is scaled to controls: 0 for no effect and ±100 for the full control effect
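Luminescence readout; reporter = integrated firefly luciferase in P. falciparum. RBC culture at 2% hematocrit, 0.1% parasitemia final, 37 C/5% CO2; decreased signal taken as growth inhibition.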
SARS PLpro yeast: blocks SARS-CoV papain-like protease in a yeast assay. Potency, µM (titrated, usually from 32.9 µM), inactives show at the highest dose activity, positive = growth rescue, hits mostly activators. S. cerevisiae expressing SARS-CoV PLpro, growth rescue. hit rate 0.19% among 330,000. AID 485353; calls by dose curve; also: potency is read from the fitted curve at half-maximal effect; 0% is about no effect; nearly all actives have a fitted effect of over 55% in size
Pf growth 96h: P. falciparum growth inhibition at 96 hours; hit rate 6.9% among 320,000; Potency, µM (titrated, usually from 28.7 µM), for inactives: top-dose activity change, negative = inhibition, actives largely listed as inhibitors; P. falciparum luciferase reporter growth, 96 h; AID 504834; also: potency is read from the fitted curve at half-maximal effect; % is scaled to controls: 0 for no effect and ±100 for the full control effect
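Luminescence readout: decreased luciferase signal marks inhibited growth of reporter-expressing P. falciparum in infected red cells (2% hematocrit, 0.05% parasitemia final), exposed to compound two generations (96 h, 37 C, 5% CO2).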
Sm TGR block: S. mansoni TGR enzyme inhibition | Q962Y6 | purified TGR, DTNB reduction, TNB absorbance 405 nm | Potency, µM (doses to about 114 µM), inactives show at the top dose activity change, negative = inhibition, hits mostly inhibitors | hit rate 3% among 360,000; also: potency is read from the fitted curve at half-maximal effect; % is scaled to controls: 0 for no effect and ±100 for the full control effect; nearly all actives have a fitted effect of over 60% in size
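First, TGR (20 nM dispensed) and NADPH were mixed with compound. Second, a 15 min room-temperature incubation followed. Third, further NADPH and then DTNB were added to start the reaction. Finally, TNB absorbance was monitored kinetically.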
HCV inh: inhibitors of hepatitis C virus infection; Huh7.5.1 HCVcc-Cre infection, luciferase reporter, 44 h; Potency, µM (doses to about 41.8 µM), inactives show top-dose activity change, negative = inhibition, usual class: inhibitors; AID 651820; hit rate 3.4% among 340,000; also: potency is read from the fitted curve at half-maximal effect; % is scaled to controls: 0 for no effect and ±100 for the full control effect
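Seed cells (1,000/well) for 4 h; treat with compound and infect with HCVcc-Cre, moi about 0.5. Incubate 44 h, then detect luciferase activity.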
Active calls of the source: *; i = inactive; u = inconclusive; x = not tested or not shown; [ ] = remark or other dose. Unless noted, calls follow the shape of the dose curve; as a rule, active = well fitted curve in the direction sought with a large enough effect; inconclusive = small, poorly fitted or top-dose-only effect, or another doubt; inactive = no such curve, though single readings can be large; an effect the other way counts as inactive or inconclusive.

SMILES	HCMV inh	Pf growth 48h	SARS PLpro yeast	Pf growth 96h	Sm TGR block	HCV inh
CCn1c(CNC(=O)C2CCCCC2)cc2ccccc21	33	6%	-5%	9.3µM*	6%	0%
Cc1ccc(CNC(=O)CSc2ncc(S(=O)(=O)c3ccc(C)c(Cl)c3)c(=O)[nH]2)cc1	-5	x	x	x	17%	x
O=C(CC1CS(=O)(=O)CC1CC(=O)Nc1ccc2c(c1)OCCO2)Nc1ccc2c(c1)OCCO2 (centres undefined)	-81*	40%	1%	-9%	-9%	-1%
C/C=C(\C)C(=O)N1CC2(CC(c3cccc(NC(=O)CC(c4ccccc4)c4ccccc4)c3)=NO2)C[C@H]1C(N)=O (some centres undefined)	x	u	-3%	8%	0%	x
O=C(Cn1c(=O)oc2cc(S(=O)(=O)N3CCCC3)ccc21)Nc1cccc(C(F)(F)F)c1	-21	36%	-1%	12µM*	4%	u
O=C(c1cc(-c2ccc(F)cc2)on1)N1CCCCCC1	6	174%	2%	15µM*	1%	2%
Cc1cccnc1N(C(=O)Nc1cccc(Cl)c1)C1=NCC(C)(C)S1	-62*	u	u	u	-7%	21%
CCC(CO)Oc1cc(NCc2cccc(C(F)(F)F)c2)c2ncn(C(C)C)c2c1 (centres undefined)	5	x	0%	x	x	u
CCC(=O)N1CCc2cc(OC)c(OC)cc2C1COc1ccc(C(=O)OC)cc1 (centres undefined)	30	10µM*	27%	u	-12%	u
COc1ccc(/C=C2\SC(=O)N(CCC(=O)N3CCCCC3CCO)C2=O)cc1 (centres undefined)	-7	u	-3%	u	-9%	u
COc1ccccc1NC(=O)Nc1nc(C(N)CC(C)C)cs1 (centres undefined)	11	x	x	x	x	x
Cc1ccc(-c2nnc(SCC(=O)Nc3cccc(C(=O)N4CCOCC4)c3)n2C)cc1	44	18%	13%	14%	1%	-3%
CN(C)c1ccc(C(=O)C(=O)c2ccccc2)cc1	-10	52%	-3%	u	14%	-7%
COC(=O)CN(C)C(=O)CC1C(=O)NCCN1CC(C)(C)C (centres undefined)	-9	3%	0%	2%	u	23%
COc1ccc(CCNC(=O)CCCc2ccccc2)cc1	36	7%	-1%	10µM*	9%	-18%
Cc1cc(C)c(C)c(S(=O)(=O)NCc2ccc(C(=O)N3CCCCC3)cc2)c1C	-16	1µM*	-38%	0.41µM*	2%	u
COC(=O)[C@]12CCCCC=C1N(Cc1cccc3ccccc13)C(=O)[C@H](CC(=O)NCCCN1CCCC1=O)C2	2	x	x	x	x	x
C[C@@H](NC(=O)c1[nH]cnc1C(=O)Nc1ccon1)c1ccccc1	99	u	-3%	u	6%	-4%
Cc1noc(C)c1C(=O)OCC(=O)c1cc(C)n(Cc2ccccc2Cl)c1C	-38	39%	-5%	x	0%	11µM*
COc1cccc(/C=N/NC(=O)c2ccc(CN3c4cccc5cccc(c45)S3(=O)=O)cc2)c1	u	-16%	-5%	10µM*	6%	-22%
COc1ccc(C(=O)NC(=S)Nc2ccc(S(=O)(=O)Nc3cc(OC)nc(OC)n3)cc2)cc1	-12	-14%	1%	39%	14µM*	11%
O=C(CCNS(=O)(=O)c1cccc2nsnc12)NC1CCN(Cc2ccccc2)CC1	48	9%	-9%	-12%	-12%	-21%
Cn1cc(Cl)cc(C(=O)Nc2ccccc2)c1=O	101	100%	-4%	119%	50%	1%
COc1ccc(OC)c(C(=O)/C=C/c2ccccc2C(F)(F)F)c1	-104*	u	-10%	u	19%	10µM*
COc1ccc(/C(C)=N/NC(=S)NCCc2ccccc2)c(O)c1	u	0.41µM*	-4%	u	-20%	u
SMILES	HCMV inh	Pf growth 48h	SARS PLpro yeast	Pf growth 96h	Sm TGR block	HCV inh
COC(=O)c1ccccc1NC(=O)Cn1c(=O)n(CCC(=O)NC2CCN(Cc3ccccc3)CC2)c(=O)c2ccccc21	-23	93%	0%	9.3µM*	-8%	-10%
CC(C(=O)Nc1nc(-c2ccc(F)cc2)cs1)N1C(=O)C2CC=CCC2C1=O (centres undefined)	-5	-14%	2%	0%	2%	-8%
CCCc1nnc(NC(=O)CCC(=O)N2CCN(c3ccccc3)CC2)s1	0	17%	9%	u	u	8%
Clc1ncc(CN2CCN(Cc3ccccc3)CC2)s1	8	14%	7%	19%	u	12%
COc1ccc(OC)c(/C=N/NC(=O)CCc2c(C)n[nH]c2C)c1	10	6%	0%	58%	9%	4%
OCC1OC(n2ccc3c(NO)ncnc32)C(O)C1O (centres undefined)	-98*	x	x	x	x	u
CCOc1cc(CNc2ccc3c(c2)OCCO3)cc(Br)c1OC	-86*	x	-12%	u	11%	0.79µM*
CCN(C[C@H]1N[C@@](C)(C(=O)OC)[C@H]2C(=O)N(C)C(=O)[C@@H]12)C(=O)C1CCCCC1	1	x	3%	x	x	2%
COC(=O)C[C@](O)(CCCC(C)(C)O)C(=O)O[C@@H]1C(OC)=C[C@]23CCCN2CCc2cc4c(cc2[C@H]13)OCO4	x	0.0095µM*	x	0.0067µM*	x	x
Cc1sc2ncnc(NCC3(N4CCOCC4)CCCCC3)c2c1C	-15	x	2%	1.9µM*	0%	9%
Cc1ccc(Nc2nc3ccccc3[nH]2)nc1	-77*	3.3µM*	19%	u	5%	u
N#Cc1ccccc1OCC(=O)Nc1ccccc1C(=O)NC1CC1	-1	17%	1%	u	0%	u
COCCNC(=O)c1ccc2c(=O)n(Cc3ccco3)c(SCC(=O)NC3CCCC3)nc2c1	-14	x	10%	12µM*	-16%	-4%
CCCNC(=O)C(Cc1ccc(OC)cc1)NC(=O)c1ccc(Cl)cc1 (centres undefined)	-13	-2%	1%	12%	-1%	1%
COc1ccc([C@H]2CC(=O)C=C(c3cccc(NC(C)=O)c3)C2)cc1	37	u	-2%	u	-19%	1%
Cc1c(CNC(=O)C2CC2)c(-n2cccc2)n(Cc2ccccc2)c1C	-9	25%	4%	55%	-10%	u
Cc1ccc(NC(=O)N(C2CCCCC2)C(C)c2cccnc2)cc1C (centres undefined)	-68*	x	-3%	-15%	-1%	6%
C=CCn1c2ccccc2c2nnc(SCCCn3c(=O)[nH]c4ccccc43)nc21	51	13µM*	-20%	-11%	-1%	10µM*
O=C(Nc1ccc2c(c1)CCCN2C(=O)c1cccs1)c1ccccc1	-36	-8%	-33%	-24%	-2%	32µM*
Oc1ccccc1Nc1nc(-c2ccccc2O)nc2ccccc12	10	1µM*	0%	1.3µM*	0%	u

High-throughput results (PubChem)
